Laboratory results as given in the supplement of paper PMC4466236.
In all, about 33,000 sequences were measured (“E-score (dimensionless, -0.5 to 0.5)”: median about -0.058, highest 2% from about 0.35 on). The full list was thinned out, with the highest values kept by preference.

Tested on: MvaT
Experiment: PBM 8-mer E-score (mean of HK and ME arrays) (E-score (dimensionless, -0.5 to 0.5)); higher = stronger relative binding preference
Procedure: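 Protein binding microarray: GST-tagged full-length MvaT (P. aeruginosa PAO1) bound to two universal double-stranded 60-mer arrays (ME and HK), each with a constant 25-mer primer and a variable 35-mer region covering all 8-mers. The 8-mer E-score (rank-based, range -0.5 to 0.5, >0.45 = specific binding) is the mean of the two arrays.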

Row | Sequence | PBM 8-mer E-score
1 | GGTATAAA | 0.339
2 | CTTTATTC | 0.209
3 | ATTATCTG | 0.355
4 | GTAAGTAA | 0.207
5 | TAATTAGA | 0.353
6 | ATTTATTC | 0.295
7 | ATTTTAAA | 0.383
8 | ACTAACTA | 0.381
9 | CGATGGTC | -0.364
10 | AATACATC | 0.173
11 | GCCGACTA | -0.209
12 | AACTTACA | 0.33
13 | ATTTCTGC | 0.125
14 | CGTAGGTA | -0.029
15 | ATAATGTA | 0.401
16 | AGATATTC | 0.209
17 | TAAAGTTA | 0.315
18 | GCCTACGA | -0.271
19 | ATATAGAT | 0.35
20 | CAATCAGC | -0.0173
21 | TGAAATAA | 0.314
22 | AAGGACCA | -0.154
23 | AAACATAG | 0.216
24 | AACAGTGT | 0.123
25 | AGTTATTA | 0.414

Row | Sequence | PBM 8-mer E-score
26 | CCAGGTCA | -0.141
27 | ATTGCGCA | 0.111
28 | ATTAATAA | 0.468
29 | AACGGACA | -0.037
30 | CGCGGTGA | -0.142
31 | AATATAAA | 0.451
32 | GCAATAGA | 0.127
33 | CATTATCA | 0.169
34 | CGGGACAG | -0.151
35 | AAGTTTGA | 0.289
36 | CTCTATAC | 0.00646
37 | AGTATAAG | 0.272
38 | AATAATCA | 0.259
39 | ACTATAAC | 0.334
40 | GCAATTAC | 0.169
41 | CATAAATG | 0.112
42 | CTAATTTA | 0.389
43 | CAACTCCA | -0.0538
44 | GGTTAAAC | 0.0681
45 | GTACATGA | 0.066
46 | AACTATAA | 0.382
47 | AATTAAAG | 0.355
48 | GAATTTCA | 0.108
49 | ATTATCAA | 0.321
50 | GAGCCATA | -0.0175

Row | Sequence | PBM 8-mer E-score
51 | CCGTGCCC | -0.184
52 | GTTGCAAC | 0.157
53 | AATATCCC | 0.174
54 | AAATTACG | 0.256
55 | ACTAGTAG | 0.0918
56 | CGTGCGCC | -0.27
57 | ATTTATTG | 0.379
58 | ACAAATAT | 0.405
59 | ATCTATTA | 0.301
60 | GAGATTAA | 0.232
61 | ACACTAGT | 0.258
62 | GGGGCCAA | -0.225
63 | GAGATATA | 0.303
64 | AACTATAC | 0.227
65 | AATTATTC | 0.352
66 | CATATGTA | 0.252
67 | ATAAGTGC | 0.178
68 | CACGCATC | -0.154
69 | ATGTTAAA | 0.329
70 | TCTATACA | 0.136
71 | CATATAGC | 0.0736
72 | CTATAAAC | 0.223
73 | ATGTTAAC | 0.363
74 | AATAGAGA | 0.217
75 | TCCCACAA | 0.0216

Row | Sequence | PBM 8-mer E-score
76 | AAAAAATT | 0.153
77 | GAGAATTA | 0.23
78 | AAATTATC | 0.318
79 | AAGTTACT | 0.339
80 | GTATACGA | 0.184
81 | AAAGTTAG | 0.353
82 | AAGAATAC | 0.118
83 | ACAATACT | 0.223
84 | ATGTTAAT | 0.39
85 | CCTTATAA | 0.338
86 | CTCAAGGA | -0.151
87 | CAGAAAGA | 0.0379
88 | GGGTAGCA | -0.213
89 | GAAAGTTA | 0.346
90 | CCTGAATA | 0.0626
91 | AGTTATGC | 0.246
92 | CATCCAAA | 0.0181
93 | AATAACAC | 0.331
94 | ATTAAAAA | 0.321
95 | GTAACTTA | 0.37
96 | ATAATCTC | 0.337
97 | TTAAAAAA | 0.305
98 | AAGCGGTG | -0.19
99 | TAAGTTCA | 0.353
100 | CGTCTCAA | -0.0154

Row | Sequence | PBM 8-mer E-score
101 | AGACAGGA | -0.156
102 | GGCGTGGA | -0.173
103 | AGAATTAG | 0.00537
104 | ATTATTGC | 0.292
105 | ATTGCAAT | 0.27
106 | GTTGTTAA | 0.257
107 | AAAATTTA | 0.311
108 | AAAAAGTC | 0.17
109 | CCATATAC | 0.153
110 | AATACATG | 0.224
111 | ATCTGGAC | -0.0431
112 | ACGAGGCT | -0.135
113 | ATTATAGC | 0.282
114 | TAAAAATA | 0.3
115 | TAACAGGA | 0.223
116 | GGTATTAA | 0.34
117 | CAGATATA | 0.237
118 | ACTTTTAA | 0.383
119 | ATATTATC | 0.439
120 | ATACCCAG | 0.103
121 | ATAACTAA | 0.32
122 | AGAACTTG | 0.214
123 | ATTATTTA | 0.44
124 | CACTTAGC | -0.0629
125 | CACAATAA | 0.351

Row | Sequence | PBM 8-mer E-score
126 | GAGCACGA | -0.273
127 | CCAATCGG | -0.128
128 | CGCGCATA | 0.113
129 | CAAGTTAA | 0.332
130 | AGACTTGG | -0.179
131 | GTTAACTA | 0.362
132 | TAGAGACA | 0.123
133 | ATGACACG | -0.12
134 | CGTTAAAA | 0.295
135 | AGGTGGGC | -0.177
136 | CAATGTCC | -0.106
137 | GAATTCAA | 0.0832
138 | ATCTTCAA | 0.0478
139 | CTATTACA | 0.267
140 | ATCCAAAA | 0.1
141 | TAAAAAAA | 0.321
142 | GTAATAAA | 0.333
143 | AGTCAGAG | -0.21
144 | TACTAATA | 0.357
145 | CACTCGTC | -0.185
146 | ACATATTC | 0.281
147 | ATAGTTTA | 0.35
148 | AATCAATA | 0.283
149 | GCATTAAA | 0.256
150 | AATAAGTA | 0.387

Row | Sequence | PBM 8-mer E-score
151 | ACTTATGG | 0.206
152 | ATATATCG | 0.442
153 | GCAATATA | 0.414
154 | CGGGAGAG | -0.265
155 | ATAACTAT | 0.388
156 | GCTTATTA | 0.254
157 | ATATTAGC | 0.352
158 | AGTAGACA | -0.00875
159 | TGCATCCA | -0.0802
160 | AAAATAAG | 0.331
161 | GATAAATA | 0.382
162 | AGGCCATG | -0.221
163 | CACTATAG | 0.196
164 | AATATAAG | 0.351
165 | ATTATAGA | 0.331
166 | CAAGTTAG | 0.194
167 | GTAATGAC | -0.00906
168 | AAATTTAC | 0.11
169 | GCATATAC | 0.311
170 | CGTTTAAA | 0.317
171 | ATTATCAC | 0.24
172 | GTGTTATA | 0.32
173 | AGCTGGCC | -0.255
174 | ATTGAAAG | 0.195
175 | ACTAAATA | 0.31

Row | Sequence | PBM 8-mer E-score
176 | CCTAATTC | 0.0847
177 | GGTCTGTA | -0.219
178 | CATGATGC | -0.011
179 | ACAATAAA | 0.356
180 | AGTATAAT | 0.336
181 | TGTTACAA | 0.257
182 | AAAAATAA | 0.403
183 | TATTATCA | 0.404
184 | CACTTATG | 0.12
185 | ATTAATTG | 0.391
186 | CCCCAAAA | -0.131
187 | GCATATTA | 0.278
188 | CCAATAAA | 0.302
189 | AATATTAC | 0.372
190 | AGGGTACC | -0.343
191 | ATACAATC | 0.18
192 | CAAAAATC | 0.0508
193 | GAAAGCGA | 0.0347
194 | GGAGCCAC | -0.325
195 | CAATTCAC | 0.0398
196 | ACTTTTTA | 0.309
197 | ATAAAATG | 0.249
198 | GTTAAATA | 0.396
199 | CCGTTATA | 0.308
200 | GCACTTCA | -0.102

Row | Sequence | PBM 8-mer E-score
201 | ATTAATGA | 0.363
202 | AAGATAAG | 0.148
203 | ATCGTATA | 0.115
204 | TGCTCACA | -0.0823
205 | CGGGCCAA | -0.118
206 | AAGAGACT | -0.04
207 | CATTAAAG | 0.272
208 | TATTACAA | 0.351
209 | AATTATTA | 0.438
210 | TCCTACGA | -0.0392
211 | ATTAATTA | 0.461
212 | AATATCTG | 0.207
213 | AAAATAAC | 0.378
214 | CGTTCAAG | -0.0745
215 | AATAATCG | 0.309
216 | CGATACCC | -0.141
217 | CTTATCGC | 0.049
218 | TAAGTATA | 0.282
219 | AGTCACAT | -0.0559
220 | ATGGCCAG | -0.256
221 | AGCCCTAT | -0.14
222 | AGCCTTCG | -0.32
223 | AAAATTAA | 0.387
224 | ACTATTAA | 0.411
